Each structure is given as a SMILES string.

Our source for the XTT viability values is the supplement of paper PMC6805474.

The subject of this test is Schistosoma mansoni schistosomula (LE). Nature of the test: XTT viability relative to DMSO control; higher = more viable (less active). To be noted: 72 h; 10 µM. On the procedure: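 XTT/PMS was then added for a further 24 h (72 h total) and A450 was read. % viability = (sample - heat-killed control)/(DMSO control - heat-killed control) x 100, from duplicate wells in two independent experiments.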
Take `Nc1nc2ccc(-c3cncc(Oc4ccc(F)cc4)c3)cc2[nH]1`: the XTT viability worked out at 111%.
Turning to `c1ccc(-c2cc(N3CCCCC3)c3ccccc3n2)nc1`, the XTT viability came out at 59.9%.
Then `Cc1ccc2nc(C)c(-c3ccn(Cc4ccccc4)n3)n2c1`, with 95.7%.
Regarding `CC(C(=O)N1CCCC1)N1CCN(S(=O)(=O)c2ccc(C(C)(C)C)cc2)CC1` (stereo not given), the XTT viability came out at 109%.
Then `Cc1cc(NC(=O)c2ccc(S(=O)(=O)N(Cc3ccccc3)C(C)C)cc2)no1`, with 106%; and `CCOc1ccc2cc(-c3nn(C(C)(C)C)c(N)c3C(N)=O)cnc2c1`, with 75.2%; and `COc1ccc(C2(C(=O)Nc3ccc(Br)cc3)CCCC2)cc1`, with 91%.
As for `CC1CC1C(=O)NC1CCN(CC2(c3ccccc3)CCCCC2)CC1` (stereo not given), the figure is 82.4%; as for `Nc1ncc(Br)cc1-c1nc2cc(Cl)cnc2[nH]1`, 131%; as for `Cc1cc(NCC(C)C)c2n[nH]c(-c3ccccc3)c2n1`, 92.7%.
Then `CC(Oc1ccccc1)C(=O)Nc1nc(-c2ccccn2)cs1` (stereo not given), with 59.4%.
`O=C(NC1CCCCC1)N1CCN(Cc2ccc3c(c2)OCO3)CC1`: the XTT viability stood at 88.6%.
Then `O=C(Nc1ccccc1-c1nc2c(C(=O)O)cccc2o1)c1ccccc1`, with 54.1%.
As for `CC(=O)NCC1CN(c2ccc(-c3ccc(CO)cc3)c(F)c2)C(=O)O1` (stereo not given), the figure is 138%.
Regarding `COc1cccc(-c2nc3c(N4CCCC4)cccc3n2CC2CCCN2)n1` (stereo not given), the XTT viability was 158%.
For the molecule `CC1=Nc2ccc(Cl)cc2C(O)(c2ccc(C)cc2)N1CCN1CCCCC1` (stereo not given), the XTT viability was -4.23%.
Consider `O=C1N(Cc2cc3ccccc3s2)CC2CN(Cc3ccccc3)CCN12` (stereo not given), for which the XTT viability was found to be 87.2%.
For the molecule `Oc1c(I)cc(I)c2cccnc12`, the XTT viability was found to be 6.58%.
As for `CS(=O)(=O)Cc1nc2ccccc2oc1=O`, the figure is 355%; as for `COc1ccc(-c2cnc3cnc(-c4cccc(OC(C)C)c4)cn23)cc1`, 39%; as for `c1ccc2c(c1)CN(CC1CC1)CC1(CCN(Cc3c[nH]c4cnccc34)CC1)O2`, 58%.
`Cc1cnc(CCNC(=O)c2cc(-c3ccc(Cl)cc3)cs2)[nH]1`: the XTT viability turned out to be 79.7%.
As for `Cn1ncc2c(N3CCOCC3)nc(NCCc3c[nH]c4ccccc34)nc21`, the figure is 71.8%; as for `CC(C)(C)OC(=O)N1CCC(Cn2nc(-c3cnc4ccccc4c3)c3c(N)ncnc32)CC1`, 125%; as for `CCN(CC)S(=O)(=O)c1ccc(C(=O)Nc2cc(C)nn2-c2nc(C)c(C)c(=O)[nH]2)cc1`, 80.6%.
In the case of `COc1ccc(N(CCc2cccc(C)n2)C(=O)C2CCCCC2)cc1`, the XTT viability was 88.7%.
In the case of `O=C(Nc1nnc(-c2ccc(Cl)cc2)o1)c1cccc(C(F)(F)F)c1`, the XTT viability was -9.98%.
Then `Cc1cccc(NC(=O)c2cc(S(=O)(=O)N(C)c3ccc(F)cc3)ccc2Cl)n1`, with 81%; and `N=C(N)Nc1ccc(-c2ccc(-c3ccc(N=C(N)N)c(Cl)c3)o2)cc1Cl`, with 89.7%; and `COc1ccc(-c2cncc3ccc(C(=O)NCCCn4ccnc4)nc23)cc1`, with 121%.
`Cc1[nH]c2ccccc2c1C(c1cccs1)N1CCN(C)CC1` (stereo not given): the XTT viability was 6.43%.
As to `O=C(N[C@H](Cc1ccccc1)C(=O)Nc1ccccc1N1CCOCC1)c1cccs1`, the XTT viability worked out at 129%.
On to `c1ccc(Oc2ccc(-c3cc(C4CCOCC4)[nH]n3)cc2)cc1`, for which the XTT viability was 98.4%.
Consider `N#Cc1nc(-c2ccccc2F)oc1NCCc1ccccc1`, for which the XTT viability was 94%.
As for `Cc1cc(C(=O)Nc2cnn(Cc3ccc(Cl)cc3Cl)c2)no1`, the figure is 91.7%; as for `CC(=O)NC[C@H]1CN(c2ccc(N3CCSCC3)c(F)c2)C(=O)O1`, 145%; as for `O=C(NCc1cc(Cl)cc(Cl)c1)c1c(C(F)(F)F)nc2ccccn12`, 93.7%.
Then `CCOc1ccc(OCC(=O)Nc2cc(C)cc(C)c2)cc1`, with 67%.
As for `CS(=O)(=O)N1CCC(Cn2nc(Cc3cccc4ccccc34)c3c(N)ncnc32)CC1`, the figure is 122%.
Turning to `CCOC(=O)c1cc(-c2csc(Nc3c(C)cc(C)cc3C)n2)on1`, the XTT viability is 95.6%.
